# Records with an inconclusive call do not appear. Entries that show only a call come without a potency. The source made the active and inactive calls. Calls come from the whole dose curve; as a rule, active = well fitted curve in the direction sought with a large enough effect; inconclusive = small, poorly fitted or top-dose-only effect, or another doubt; inactive = no such curve, though single readings can be large; an effect the other way counts as inactive or inconclusive.
# Tests used:
# [1] = qHTS to identify inhibitors of the type 1 interferon - major histocompatibility complex class I in skeletal muscle: primary screen against the NCATS Pharmaceutical Collection (AID 1347407);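 note: luminescence of HiBiT knocked into endogenous HLA-B as interferon-induced MHC class I level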; note: potency is the fitted concentration of half-maximal effect
# Summary of the method: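 Compounds […] were added to CRISPR-engineered HLA-B-HiBiT C25cl48 human myoblasts with 4.0 ng/ml IFN-beta. After 24 hrs at 37 C, cells were lysed and HiBiT luminescence measured.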
# [2] = target: Protein phosphatase 1D (Homo sapiens) (UniProt O15297); test: RapidFire Mass Spectrometry qHTS Assay for Modulators of WT P53-Induced Phosphatase 1 (WIP1) (AID 1347424);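 note: amount of dephosphorylated VEPPL-S-QETFS peptide product formed by WIP1; series mostly up to about 63 µM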
# Sequence of Protein phosphatase 1D (Homo sapiens) (O15297 whole entry, looked up): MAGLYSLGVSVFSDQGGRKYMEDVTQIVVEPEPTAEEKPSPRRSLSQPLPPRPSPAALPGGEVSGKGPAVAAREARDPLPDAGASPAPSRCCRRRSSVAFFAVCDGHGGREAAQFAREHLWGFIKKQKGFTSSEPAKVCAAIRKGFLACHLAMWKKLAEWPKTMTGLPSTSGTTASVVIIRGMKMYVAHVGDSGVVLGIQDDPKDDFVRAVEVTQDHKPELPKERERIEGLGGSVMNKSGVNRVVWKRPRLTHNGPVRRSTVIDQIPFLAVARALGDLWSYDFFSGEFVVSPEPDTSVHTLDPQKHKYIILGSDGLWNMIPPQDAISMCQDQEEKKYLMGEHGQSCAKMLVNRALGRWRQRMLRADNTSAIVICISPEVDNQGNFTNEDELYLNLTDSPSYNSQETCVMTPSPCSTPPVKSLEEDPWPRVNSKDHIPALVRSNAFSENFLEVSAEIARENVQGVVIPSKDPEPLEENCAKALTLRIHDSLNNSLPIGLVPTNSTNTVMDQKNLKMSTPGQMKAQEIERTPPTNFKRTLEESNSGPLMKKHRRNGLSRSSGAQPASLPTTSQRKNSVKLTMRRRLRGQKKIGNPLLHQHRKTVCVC
# Summary of the method: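 10 nM WIP1 preincubated with compounds 1 hr at room temperature in pH 7.5 Tris buffer with 30 mM MgCl2, 1 mM TCEP; 2 uM VEPPL-pS-QETFS phosphopeptide for 5 min, formic acid quench; dephosphorylated product quantified by RapidFire MS against labelled standard.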
# [3] = target: Protein phosphatase 1D (Homo sapiens) (UniProt O15297); test: Rhodamine-PBP qHTS Assay for Modulators of WT P53-Induced Phosphatase 1 (WIP1) (AID 1347425)
# Summary of the method: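 Read-out: Rhodamine-PBP fluorescence (ex 525/em 598 nm) for released Pi, read each minute for 11 min after adding 10 uM VEPPL-pS-QETFS; signal taken as f1 minus pre-substrate f0. Enzyme 5 nM WIP1 with 1 hr room-temperature compound preincubation.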
# [4] = qHTS for inhibitors of adenylyl cyclases using a fission yeast platform: a pilot screen against the NCATS LOPAC library (AID 1347410)
# Summary of the method: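 GFP from fbp1-GFP reporter, read by Acumen laser cytometry, indicates AC inhibition in fission yeast expressing AC9, GNAS and PDE4D2. Cells grown 18 h in the dark at 30C with compounds, final up to 57 uM.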
# [5] = qHTS to identify inhibitors of the type 1 interferon - major histocompatibility complex class I in skeletal muscle: primary screen against the NCATS Mechanism Interrogation Plate v5.0 (MIPE) Libary (AID 1347411); note: nearly all actives have a fitted effect of over 65% in size; note: potency is the fitted concentration of half-maximal effect
# Summary of the method: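 Cells were genome-edited human myoblasts carrying a HiBit tag on endogenous HLA-B. They were treated with IFN-beta (4.0 ng/ml) and titrated compounds (top 46 uM) for 24 hrs before lytic HiBiT detection.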
# [6] = Validation qHTS assay for inhibitors of Activation Induced Cytidine Deaminase (AID): UDG Counterscreen signal (AID 1347427)
# Summary of the method: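 Counterscreen read of UDG activity (2 U/mL, 4/3x) in the FRET deamination format with AID (1 uM, 4/3x), DJC20/DJC23 substrates (250 nM, 4x), 4 h at room temperature. NaOH stop, fluorescence at 560 ex/665 em.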
compound,measurement,setting,value
COC(=O)c1nc(Cl)c(Cl)nc1N,Potency,[1],10.5 µM (active)
same,Potency,[2],inactive
same,outcome,[3],inactive
COc1ccc(-c2cc(=O)c3c(O)c(OC)c(OC)cc3o2)cc1O,outcome,[4],inactive
C=C[C@H]1CN2CC[C@@H]1C[C@@H]2[C@@H](O)c1ccnc2ccc(OC)cc12,outcome,[4],inactive
Nc1nc(OCC2CCCCC2)c2[nH]cnc2n1,outcome,[4],inactive
CCOC(=O)N1CCN(/[N+]([O-])=N/Oc2ccc([N+](=O)[O-])cc2[N+](=O)[O-])CC1,outcome,[4],inactive
same,Potency,[5],20.8 µM (active)
same,Potency,[6],inactive
CCN(CC)CCCCNc1ncc2cc(-c3c(Cl)cccc3Cl)c(NC(=O)NC(C)(C)C)nc2n1,outcome,[4],inactive
CCCCN(CC)c1nc(C)nc2c1c(C)cn2-c1c(C)cc(C)cc1C,outcome,[4],inactive
CC(C(=O)O)c1ccc(C(=O)c2ccccc2)s1 (centres undefined),Potency,[1],inactive
same,Potency,[2],inactive
same,outcome,[3],inactive
O=C(NOCC1CC1)c1cc(Br)c(F)c(F)c1Nc1ccc(I)cc1Cl,outcome,[4],inactive
O=C1NC(=O)/C(=C/c2ccc(-c3ccc(F)cc3O)o2)S1,outcome,[4],inactive
same,Potency,[5],inactive
same,Potency,[6],inactive
NC(=O)C(c1ccccc1)(c1ccccc1)[C@@H]1CCN(CCc2ccc3c(c2)CCO3)C1,Potency,[1],inactive
same,Potency,[2],inactive
same,outcome,[3],inactive
O=C(CCN1CCN(CCO)CC1)N1c2ccccc2Sc2ccc(C(F)(F)F)cc21,Potency,[1],inactive
same,Potency,[2],inactive
same,outcome,[3],inactive
C#C[C@]1(O)CC[C@H]2[C@@H]3CCc4cc(O)ccc4[C@H]3CC[C@@]21C,Potency,[1],inactive
same,Potency,[2],inactive
same,outcome,[3],inactive
CC(=O)c1ccc(OCC(=O)N2CCCCC2)cc1,Potency,[1],inactive
same,Potency,[2],inactive
same,outcome,[3],inactive
CNC(=O)c1c(I)c(NC(=O)CCCCC(=O)Nc2c(I)c(C(=O)O)c(I)c(C(=O)NC)c2I)c(I)c(C(=O)O)c1I,Potency,[1],inactive
same,Potency,[2],inactive
same,outcome,[3],inactive
Cc1cc(O)c2ccccc2c1O,Potency,[1],inactive
same,outcome,[3],inactive
CC(C)OC(=O)c1cc(C(=O)OC(C)C)cc([N+](=O)[O-])c1,Potency,[1],inactive
same,Potency,[2],inactive
same,outcome,[3],inactive
Nc1ccc([N+](=O)[O-])cc1O,Potency,[1],inactive
same,Potency,[2],inactive
same,outcome,[3],inactive
O=C(Nc1ccc(C(=O)O)c(O)c1)c1ccccc1,Potency,[1],inactive
same,Potency,[2],inactive
same,outcome,[3],inactive
CCCCCCCCCCCCOCCO,Potency,[1],inactive
same,Potency,[2],inactive
same,outcome,[3],inactive
COc1ccc(/C=C/c2nc(NCCCN(C)C)c3ccccc3n2)cc1,outcome,[4],inactive
Cc1nc2ccccc2n1Cc1ccc(Cl)cc1,Potency,[1],inactive
same,Potency,[2],inactive
same,outcome,[3],inactive
CN(C)[C@@H]1C(=O)C(C(=O)NCN2CCCC2)=C(O)[C@@]2(O)C(=O)C3=C(O)c4c(O)cccc4[C@@](C)(O)C3C[C@@H]12 (some centres undefined),Potency,[1],inactive
same,outcome,[3],inactive
c1ccc(CCNc2nc(-c3ccccc3)cs2)cc1,Potency,[1],inactive
same,Potency,[2],inactive
same,outcome,[3],inactive
CCCCCCCCCCCCCCCCCC(=O)O,Potency,[1],inactive
same,Potency,[2],inactive
same,outcome,[3],inactive
CCCCCCCCCCCCCCCC(=O)OC(C)C,Potency,[1],inactive
same,Potency,[2],inactive
same,outcome,[3],inactive
COc1cccc2c1C(=O)c1c(O)c3c(c(O)c1C2=O)C[C@@](O)(C(=O)CO)C[C@@H]3O[C@H]1C[C@H](N)[C@H](O[C@@H]2CCCCO2)[C@H](C)O1,Potency,[1],inactive
same,Potency,[2],inactive
same,outcome,[3],inactive
Nc1c(CC(=O)O)cccc1C(=O)c1ccc(Br)cc1,Potency,[1],inactive
same,outcome,[3],inactive
COC(=O)C1=C(C)NC(C)=C(C(=O)OC)C1c1cccc(NC(=O)NCCCN2CCC(c3cccc(OC)c3)CC2)c1,outcome,[4],inactive
CCOc1ccc2nc(S(N)(=O)=O)sc2c1,Potency,[1],inactive
same,Potency,[2],inactive
same,outcome,[3],inactive
O=C1CN(/N=C/c2ccc([N+](=O)[O-])o2)C(=O)N1,Potency,[1],inactive
same,Potency,[2],inactive
same,outcome,[3],inactive
COc1cc(OC)cc(-c2cc3cnc(N)nc3nc2NC(=O)NC(C)(C)C)c1,outcome,[4],inactive
N#C/C(=C\c1ccc(O)c(O)c1)C(=O)NCc1ccccc1,Potency,[5],inactive
same,Potency,[6],inactive
O=c1[nH]c2ccccc2n1CCCN1CCN(C(c2ccccc2)c2ccccc2)CC1,Potency,[2],inactive
same,outcome,[3],inactive

# Reference: PubChem BioAssay (NCATS)
